Pf growth 96h = inhibits malaria parasite growth, 96 h | P. falciparum luciferase reporter growth, 96 h | Potency, µM (top dose mostly 28.7 µM), for inactives: top-dose activity change, negative = inhibition, actives largely listed as inhibitors | 6.9% of 320,000 active | AID 504834; also: potency is read from the fitted curve at half-maximal effect
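Erythrocytes infected with luciferase-expressing P. falciparum were dispensed at 2% hematocrit and 0.05% parasitemia (final), then incubated with compounds 96 hours at 37 C in 5% CO2. Luminescence after detection reagent addition reported growth.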
Sm TGR inh = blocks Schistosoma mansoni thioredoxin glutathione reductase; purified TGR, DTNB reduction, TNB absorbance 405 nm; Potency, µM (series often up to 114 µM), inactives show at the top dose activity change, negative = inhibition, actives largely listed as inhibitors; 3% of 360,000 active; AID 485364; also: potency is read from the fitted curve at half-maximal effect; nearly all actives have a fitted effect of over 60% in size
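TGR 20 nM + NADPH 100 uM (dispensed conc.), cpd preinc 15 min RT; start with NADPH (500 uM addition) then DTNB (15 mM addition). Kinetic TNB absorbance, 405 nm filter. Four-parameter Hill fit across titration.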
HCMV inh = blocks human cytomegalovirus replication; HFF cells, HCMV-luciferase reporter, 72 h; hits give low values; activity change, negative = inhibition, % at 57.5 µM; 4.5% of 410,000 active; in the data active = activity change below about -60%; inconclusive = no clear call, values can overlap the other calls; inactive = above about -39%
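Screen run at 2 compound doses on HFFs infected with reporter HCMV, MOI 1 PFU/cell. Luciferase activity from cell lysates at 72 h post infection gave inhibition relative to buffer-only and Salinomycin wells.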
Pf growth 48h = P. falciparum growth inhibition at 48 hours (one generation). P. falciparum luciferase growth in erythrocytes, 48 h. Potency, µM (top dose mostly 28.7 µM), inactives show at the highest dose activity change, negative = inhibition, most hits filed as inhibitors. 5.9% of 310,000 active. AID 504832; also: potency is read from the fitted curve at half-maximal effect
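First compound was added to culture medium, then infected red cells at 0.1% parasitemia and 2% hematocrit (final). After incubation at 37 C under 5% CO2, luciferase detection reagent was dispensed and light output recorded.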
FBPA Giardia inh = blocks Giardia fructose-bisphosphate aldolase activity; A8B2U2; Potency, µM (top dose mostly 59.6 µM), for the others: at the top dose activity, negative = inhibition, hits mostly inhibitors; purified Giardia FBPA; 0.71% of 290,000 active; also: potency is read from the fitted curve at half-maximal effect; nearly all actives have a fitted effect of over 55% in size
Target sequence (A8B2U2 whole entry, looked up): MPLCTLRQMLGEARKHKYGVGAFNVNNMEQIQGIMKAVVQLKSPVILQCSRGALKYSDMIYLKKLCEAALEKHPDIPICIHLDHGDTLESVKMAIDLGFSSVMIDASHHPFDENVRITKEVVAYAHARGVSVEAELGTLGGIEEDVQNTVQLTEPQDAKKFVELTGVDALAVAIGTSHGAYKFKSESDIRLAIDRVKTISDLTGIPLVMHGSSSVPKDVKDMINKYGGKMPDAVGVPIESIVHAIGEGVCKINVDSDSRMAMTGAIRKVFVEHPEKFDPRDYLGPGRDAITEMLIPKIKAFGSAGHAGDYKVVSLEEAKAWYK
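40 nM FBPA preincubated 10 min at RT with compound (up to 57.5 uM final), then substrate plus GAPDH/TPI/NAD/arsenate coupling and diaphorase/resazurin added. Fluorescence read after 20 min at RT, 525/598 nm.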
* marks the source's active call; other numbers are inactive results; [ ] = remark or other dose. In the library only some 14% were active in any assay of this set; here they are far more common. Unless noted, calls follow the shape of the dose curve; as a rule, active = well fitted curve in the direction sought with a large enough effect; inconclusive = small, poorly fitted or top-dose-only effect, or another doubt; inactive = no such curve, though single readings can be large; an effect the other way counts as inactive or inconclusive. % is scaled to controls: 0 for no effect and ±100 for the full control effect.

Results for CCN(CC)c1ccc(/C=N/N2CC(=O)NC2=S)cc1 ?
Pf growth 96h: 3.7µM*; Sm TGR inh: -29%; HCMV inh: -2; Pf growth 48h: inconclusive

Results for CCN1CCc2c(sc(NC(=O)c3ccc(S(=O)(=O)N4CCCC4)cc3)c2C(=O)NC)C1 ?
Pf growth 96h: 15µM*; Sm TGR inh: -9%; HCMV inh: -17; Pf growth 48h: 10µM*; FBPA Giardia inh: -8%

What do the screens show for `COc1ccc(C)cc1S(=O)(=O)N1CCN(C(=O)c2ncoc2-c2ccc(C)cc2)CC1`?
Pf growth 96h: 14%; Sm TGR inh: -7%; HCMV inh: -70*; Pf growth 48h: 1%; FBPA Giardia inh: 5%

How did Cc1ccc(N(Cc2ccc(C(=O)NCCSc3ccccn3)cc2)S(C)(=O)=O)cc1C do in these assays?
Pf growth 96h: 0.74µM*; Sm TGR inh: -14%; HCMV inh: 6; Pf growth 48h: inconclusive; FBPA Giardia inh: 0%

Results for O=C1c2cccc3cc([N+](=O)[O-])cc(c23)C(=O)N1/N=C/c1ccc(O)cc1O ?
Pf growth 96h: inconclusive; Sm TGR inh: inconclusive; HCMV inh: -79*; Pf growth 48h: 12µM*; FBPA Giardia inh: -24%

How did O=C(O)c1nn(CCOc2cccc(Cl)c2)c(=O)c2ccccc12 do in these assays?
Pf growth 96h: 3%; Sm TGR inh: -4%; HCMV inh: 81; Pf growth 48h: inconclusive; FBPA Giardia inh: -25%

Results for CC(C)c1ccc(OCC(=O)NNC(=S)NC(=O)C2CC2)cc1 ?
Pf growth 96h: inconclusive; Sm TGR inh: 0%; HCMV inh: -98*; Pf growth 48h: inconclusive

Results for CCOC(=O)c1sc2nc(SCC#N)n(CCCN3CCCC3=O)c(=O)c2c1C ?
Pf growth 96h: inconclusive; Sm TGR inh: 4%; HCMV inh: -9; Pf growth 48h: 10µM*; FBPA Giardia inh: 4%

How did COc1cc(S(=O)(=O)Nc2ccccc2C)ccc1NC(=O)c1ccncc1 do in these assays?
Pf growth 96h: inconclusive; Sm TGR inh: -10%; HCMV inh: -72*; Pf growth 48h: -6%; FBPA Giardia inh: 2%

How did CN1CCN(C(=O)Nc2ccc3c(c2)N(C)C(=O)c2ccccc2S3)CC1 do in these assays?
Pf growth 96h: -15%; Sm TGR inh: -117%; HCMV inh: inconclusive; Pf growth 48h: -9%; FBPA Giardia inh: 0%

Results for COc1ccc(NC(=O)c2oc3ccc(S(=O)(=O)N4CCCCC4)cc3c2C)cc1Cl ?
Sm TGR inh: -1%; HCMV inh: -1

Results for Cc1ccc(OCC(=O)N(C)CC(=O)Nc2cccc(F)c2)cc1 ?
Pf growth 96h: -30%; Sm TGR inh: 4%; HCMV inh: 9; Pf growth 48h: 0%

What do the screens show for `CC1Cc2nc(SCC(=O)Nc3ccc(F)cc3F)n(C)c(=O)c2S1` (centres undefined)?
Pf growth 96h: inconclusive; Sm TGR inh: 4%; HCMV inh: inconclusive; Pf growth 48h: 6.6µM*; FBPA Giardia inh: 5%

How did O=C1NC(=S)N/C1=C/c1ccc2c(c1)OCO2 do in these assays?
Pf growth 96h: 0%; Sm TGR inh: -7%; HCMV inh: inconclusive; Pf growth 48h: 10%; FBPA Giardia inh: -4%

What do the screens show for `CCCC[C@]12Cc3cc(OC)c(OC)cc3C(O1)C1=C(O2)C(=O)c2ccccc2C1=O`?
Pf growth 96h: 26%[5.75 µM]; Sm TGR inh: inconclusive; Pf growth 48h: 1.3µM*; FBPA Giardia inh: inconclusive

How did COc1ccc(CNC(=O)C(=O)NCCC2CCCCN2S(=O)(=O)c2ccccc2)cc1 (centres undefined) do in these assays?
Pf growth 96h: inconclusive; Sm TGR inh: 0%; HCMV inh: -36; Pf growth 48h: 12µM*

How did CN(C)CCNc1nc(-c2ccccc2F)c2sccc2n1 do in these assays?
HCMV inh: -14

What do the screens show for `Cc1cc(N2CCOCC2)nc2ccc(NC(=O)CCC(=O)N3CCN(c4cccc(C(F)(F)F)c4)CC3)cc12`?
Pf growth 96h: 0%; Sm TGR inh: -10%; HCMV inh: 59; Pf growth 48h: 4.7µM*; FBPA Giardia inh: -1%

How did COc1cccc(C(=O)Nc2ccccc2C(=O)OCc2cc(=O)n3c4c(sc3n2)CCCC4)c1 do in these assays?
Sm TGR inh: 4%; HCMV inh: -16

How did CC(C)c1cc2c(c(O)c1O)[C@@]13CCCC(C)(C)C1CC2OC3=O (some centres undefined) do in these assays?
Pf growth 96h: inconclusive; Sm TGR inh: 2.8µM*; HCMV inh: 9; Pf growth 48h: inconclusive; FBPA Giardia inh: 5µM*

What do the screens show for `CC(=O)N1CCN(c2ccc(C(N)=O)cc2[N+](=O)[O-])CC1`?
Pf growth 96h: 23%; Sm TGR inh: 7%; HCMV inh: -33; Pf growth 48h: 16%; FBPA Giardia inh: 1%

How did CCN(CC1COc2ccccc2O1)C(=S)NCCCN(C)C (centres undefined) do in these assays?
Pf growth 96h: 10µM*; Sm TGR inh: 1%; HCMV inh: inconclusive; Pf growth 48h: 91%; FBPA Giardia inh: 0%

How did CC(=O)Nc1ccc(S(=O)(=O)c2cc(O)ccc2O)cc1 do in these assays?
Pf growth 96h: inconclusive; Sm TGR inh: 6.3µM*; HCMV inh: -6; Pf growth 48h: -2%; FBPA Giardia inh: -15%

How did COc1ccc(OC)c(CNC(=O)Cn2ncc3c([nH]c4ccc(C)cc43)c2=O)c1 do in these assays?
Sm TGR inh: 5%; HCMV inh: 0

Results for COc1ccc(Cl)cc1NS(=O)(=O)c1cccc(C(=O)NCCCN2CCOCC2)c1 ?
HCMV inh: -35

How did O=c1oc(-c2ccccc2)cc2ccccc12 do in these assays?
HCMV inh: 83

How did Nc1nc(-c2ccco2)nn1C(=O)c1ccc([N+](=O)[O-])cc1 do in these assays?
Pf growth 96h: inconclusive; HCMV inh: 35; Pf growth 48h: 24%; FBPA Giardia inh: -2%

Results for COc1ccccc1OC(=O)Cc1cccc2ccccc12 ?
Pf growth 96h: 10%; Sm TGR inh: 6%; Pf growth 48h: -22%; FBPA Giardia inh: 15%

Results for Cc1ccc(C)c(C(=O)Nc2ccncc2)c1 ?
Pf growth 96h: 2.1µM*; Sm TGR inh: -17%; HCMV inh: -12; Pf growth 48h: inconclusive; FBPA Giardia inh: 12%

Results for Cc1ccc(NC(=O)CCn2cccc2)cc1Cl ?
Pf growth 96h: 56%; Sm TGR inh: 35µM*; HCMV inh: -15; Pf growth 48h: 1%; FBPA Giardia inh: -7%
